Reference: PubChem BioAssay
Unmarked numbers belong to inactive results. The source made the active and inactive calls. Cut-off read from the data, not from the text of the source: active = inhibition above about 36%; inactive = the rest.

Each compound was assayed on transactivating tegument protein VP16 (Human herpesvirus 1) (assay: VP16 transactivation reporter inhibitors, counter-screen for SRC2 inhibitor project, cell-based, luminescence, single concentration (AID 652007)). Details: cell-based VP16 transactivation luciferase reporter, at 8.9 µM, stronger effect = higher value.
For `O=S(=O)(Cc1ccccc1Cl)NCCc1ccc(F)cc1`, the inhibition was -11.3%.
`Cc1ccc2nc(C)cc(Nc3ccc4c(c3)OCCO4)c2c1` showed an inhibition of -23.7%.
In the case of `O=C(Nc1ccccc1)C1=C(c2ccccc2)S(=O)(=O)CCS1(=O)=O`, the inhibition is reported as 84.9% (active).
With `Cc1ccc(S(=O)(=O)N2CCN(C(=O)c3cc4c(C)nn(-c5ccccc5C)c4s3)CC2)cc1` the inhibition was 4.9%.
Compound `Cc1cccc(C(=O)N2CCC(Cc3ccccc3)CC2)c1[N+](=O)[O-]` has an inhibition of 14.4%.
`COc1cc(C)c(Br)cc1S(=O)(=O)NCc1cccs1` was tested, and the inhibition was -10.6%.
With `Cc1cc(N)ccc1-n1nc2ccccc2n1` the inhibition was -7.48%.
For `O=C(CCCN1C(=O)/C(=C/c2ccccc2)SC1=S)NCCCn1ccnc1`, the inhibition was 35.9% (active).
In the case of `O=c1cc(-c2ccc(O)cc2)oc2ccc3ccccc3c12`, the inhibition is reported as 5.39%.
With `COC(=O)C1Cc2ccccc2CN1C(=O)CCl` (stereo not given) the inhibition was 27.7%.
With `CCNC(=O)C1(C)CCCN(Cc2csc(-c3ccccc3)n2)C1` (stereo not given) the inhibition was -30.6%.
Work on `CCOC(=O)Cn1c(=O)c2c(nc(N3CCCCC3)n2Cc2ccccc2)n(C)c1=O` yielded an inhibition of -5.76%.
Work on `Cc1ccc2c(c1)sc(=NC(=O)c1cccs1)n2C` yielded an inhibition of -58.3%.
With `O=C1CSC(c2ccc([N+](=O)[O-])cc2)N1c1ccc(O)cc1` (stereo not given) the inhibition was 5.23%.
In the case of `N#Cc1c(NC(=O)CSc2ncn[nH]2)sc2c1CCCC2`, the inhibition is reported as 84% (active).
Compound `CC(C)(C)C(=O)Nc1nnc(CSCc2ccccc2F)s1` has an inhibition of -20.9%.
For `COc1ccc(C(=O)c2ccc(CC(=O)O)s2)cc1`, the inhibition was 29.4%.
`COc1cccc(/C=C2/SC(=S)N(CCCC(=O)Nc3ccc(O)cc3)C2=O)c1` was tested, and the inhibition was 51.1% (active).
Compound `CCC(=O)Nc1ccc(NC(=O)c2oc3ccccc3c2C)cc1` has an inhibition of -12.3%.
Work on `Cc1ccc(NC(=O)CSc2ncnc3ccccc23)cc1S(=O)(=O)N1CCCCCC1` yielded an inhibition of 12.7%.
Work on `COc1cc(OC)c(CN2CCc3c([nH]c4ccccc34)C2)cc1Br` yielded an inhibition of -7.11%.
In the case of `CCC(C)C(NC(=O)OCc1ccccc1)C(=O)OCN1C(=O)c2ccccc2C1=O` (stereo not given), the inhibition is reported as -13.9%.
`N#Cc1c(N)nc2c(c1N)CC(C(F)(F)F)O2` (stereo not given) showed an inhibition of -1.62%.
Compound `CCOc1ccc(-c2cc(CCCC(=O)NCc3ccco3)no2)cc1` has an inhibition of 16.9%.
In the case of `COc1ccc(-c2cc(C(=O)O)c(C)o2)cc1OC`, the inhibition is reported as -74%.
Compound `CN1C(=O)C(c2cn(C)c3ccccc23)(c2cn(C)c3ccccc23)c2cc(F)ccc21` has an inhibition of 11.8%.
`COc1ccc2cc3cc(C(=O)Nc4ccc5c(c4)OCO5)oc3nc2c1` showed an inhibition of -29.9%.
`Cc1c(CCC(=O)N[C@@H](CCCNC(N)=O)C(=O)O)c(=O)oc2cc3oc4c(c3cc12)CCCC4` was tested, and the inhibition was 47.2% (active).
`CCN(CC)S(=O)(=O)c1ccc(C)c(NC(=S)NC2CCCCC2)c1` was tested, and the inhibition was 8.38%.
For `O=C(O)c1cccc(CSc2nnc(COc3ccccc3)o2)c1`, the inhibition was 15.7%.
`COc1ccc(-c2nnc(SCc3cccc(F)c3)n2-c2ccccc2)cc1` showed an inhibition of -12.4%.
For `Cc1ccc(-c2noc(CCC(=O)NCCN3CCN(Cc4ccccc4)CC3)n2)cc1`, the inhibition was 12.2%.
`CCCCC(=O)Nc1ccc(C)c(S(=O)(=O)N2CCCCCC2)c1` was tested, and the inhibition was -13.7%.
`CCC(C)c1ccc(C(C)NC(=S)NC2CCCCC2)cc1` (stereo not given) gave an inhibition of -0.76%.
`CCc1ccc(C(=O)Nc2nc3ccccc3[nH]2)cc1` gave an inhibition of -1%.
`COc1ccc(C(=O)C(CN2CCOCC2)c2ccccc2)cc1F` (stereo not given) showed an inhibition of -1.66%.
In the case of `COC(=O)c1ccc(NC(=O)c2nc(S(=O)(=O)Cc3cccc(C)c3)ncc2Cl)cc1`, the inhibition is reported as 46% (active).
For `O=C(COC(=O)CCCOc1ccc(Cl)cc1Cl)NCc1ccccc1`, the inhibition was 0.2%.
Compound `O=S(=O)(c1ccccc1)N1CCC(O)(CSc2ccc(F)cc2)CC1` has an inhibition of -1.83%.
With `CC(Oc1ccc(Cl)cc1Cl)C(=O)NCCCn1ccnc1` (stereo not given) the inhibition was -8.12%.
